Assay results reported in PubChem BioAssay AID504467 (National Center for Advancing Translational Sciences (NCATS), 2011).
Among all 330,000 compounds or so, about 7,700 (2.3%) were called active. Entries that show only a call come without a potency. Another 26% or so got no clear call; they are omitted. Calls follow the shape of the dose curve; as a rule, active = well fitted inhibition curve with a large enough effect; inconclusive = small, poorly fitted or top-dose-only effect, or effect the other way; inactive = flat fitted curve, though single readings scatter. This excerpt belongs to a sample that is enriched for actives.

Test: qHTS screen for small molecules that inhibit ELG1-dependent DNA repair in human embryonic kidney (HEK293T) cells expressing luciferase-tagged ELG1; also: nearly all actives have a fitted effect of over 55% in size
Details: HEK293T ELG1-luciferase reporter, luminescence, 16 h, DNA damage induced by 5-fluorouridine; series mostly up to 46.1 µM
Outline: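 Luminescence from the luciferase reporter, measured 30 min after ONE-Glo reagent at room temperature, was the read-out. Beforehand, 2,000 cells per well were exposed for 16 hr at 37 °C to 5-fluorouridine together with compound or vehicle.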
Potency is read from the fitted curve at half-maximal effect.

| Structure (SMILES) | Potency |
| --- | --- |
| CCc1ccc(S(=O)(=O)N/N=C\c2ccc([N+](=O)[O-])o2)cc1 | inactive |
| COc1ccc(/C(C)=N/NC(=O)CCC(=O)Nc2ccc(Cl)cc2Cl)c(OC)c1 | inactive |
| COc1cccc(CNC(=O)CN2C(=O)NC(Cc3ccccc3)(c3ccccc3)C2=O)c1 (stereo not drawn) | inactive |
| CCc1nc(Nc2ccc3nccnc3c2)c2oc3ccccc3c2n1 | 2.59 µM (active) |
| CCCN(Cc1cc2cccc(C)c2[nH]c1=O)S(C)(=O)=O | inactive |
| CCc1cccc(C)c1NS(=O)(=O)c1cc(Br)cnc1N | inactive |
| O=C(Nc1ccc(S(=O)(=O)N2CCCCC2)cc1)c1cnccn1 | inactive |
| CCn1ccnc1CN(C)C(=O)c1cc(COc2ccc(-n3cncn3)cc2)on1 | inactive |
| O=C(NNS(=O)(=O)c1c(F)cc(F)c(Cl)c1F)C12CC3CC(CC(C3)C1)C2 | inactive |
| O=C(Nc1ccc2nc3n(c(=O)c2c1)CCCCC3)c1ccccc1Cl | inactive |
| O=C(CCN1C(=O)c2ccccc2C1=O)Nc1ccncc1 | inactive |
| Cc1cccc(S(=O)(=O)N2CN(CC3CCCO3)c3nc4ccccc4nc32)c1 (stereo not drawn) | inactive |
| CC12CCC(C(=O)N3CCN(c4ncccn4)CC3)(c3nc4ccccc4nc31)C2(C)C (stereo not drawn) | 4.11 µM (active) |
| Cc1ccc(-c2csc(N3CCN(c4cc5c(cc4Cl)nc(-c4ccncc4)n5CCOCCO)CC3)n2)cc1 | inactive |
| C/C(=N/NC(=O)c1ccncc1)c1ccc2c(c1)OCO2 | inactive |
| Cc1ccc(C(=O)OCC(=O)NCc2cc(C)c(O)c(C)c2)cc1S(=O)(=O)N1CCCCC1 | 7.3 µM (active) |
| COc1ccc(NC(=O)c2cccc(NC(=O)c3ccco3)c2)c(OC)c1 | 18.4 µM (active) |
| Cc1c(NC(=O)CSc2nnc(-c3cccnc3)n2N)c(=O)n(-c2ccccc2)n1C | inactive |
| COc1cc(/C=C2\SC(=O)NC2=O)ccc1OCc1ccc(Cl)nc1 | inactive |
| O=C(NC1CCCCC1)C1CCCN(S(=O)(=O)c2cccs2)C1 (stereo not drawn) | inactive |
| CN(CC(=O)Nc1ccc(C(N)=O)cc1)S(=O)(=O)c1ccc2c(c1)OCCO2 | inactive |
| Cc1ccc(S(=O)(=O)NCCC(=O)OCC(=O)N(C)c2ccccc2)cc1 | inactive |
| COc1cc(OC)cc(-c2sc3ccc(OC)cc3c2-c2ccc3cc[nH]c3c2)c1 | inactive |
| CCC(=O)Nc1ccc(C(=O)N2CCN(C(=O)c3ccco3)CC2)cc1 | inactive |
| CCOC(=O)C1CCN(C(=O)Cn2nc(C)c3c(C)n(-c4ccccc4)nc3c2=O)CC1 | inactive |

| Structure (SMILES) | Potency |
| --- | --- |
| Cn1nnnc1SCC(=O)Nc1cccc(S(=O)(=O)N2CCCCC2)c1 | inactive |
| O=C(Cn1ccc2cc(S(=O)(=O)N3CCCC3)ccc21)NCc1ccccc1 | inactive |
| Cn1nccc1C(=O)N1CCCC(C(=O)c2ccc(Oc3ccccc3)cc2)C1 (stereo not drawn) | inactive |
| O=C(CC(O)(C(F)(F)F)C(F)(F)F)Nc1ccc(Cl)c(Cl)c1 | 4.11 µM (active) |
| CCC/C(C)=N\Nc1nc2c(c(=O)n(C)c(=O)n2C)n1C | inactive |
| CCOCCCN(C)C1CCN(C(=O)c2oc3ccccc3c2NC(=O)COc2cccc(C)c2)CC1 | inactive |
| O=C(CN1CCN(c2ccccn2)CC1)Nc1ccc(Br)cc1 | inactive |
| CC(=O)Nc1cccc(NC(=O)c2ccc3c(c2)CCN3S(C)(=O)=O)c1 | inactive |
| CCN(CC)C(=O)[C@H]1C[C@H](CC(=O)NCC23CC4CC(CC(C4)C2)C3)C(=O)N2CCc3c([nH]c4cc(CCC(=O)N(C)C)ccc34)[C@]12C | inactive |
| COc1ccccc1N1CC(C(=O)Nc2nnc(SCC(=O)NCC3CCCO3)s2)CC1=O (stereo not drawn) | inactive |
| COC(=O)c1ccc(C(=O)NC2CC(C)(C)Cc3c2cnn3-c2ccc(F)cc2)nc1 (stereo not drawn) | inactive |
| CCN(c1ccccc1)S(=O)(=O)c1ccc(C(=O)Nc2nccs2)cc1 | inactive |
| COc1ccc(NC(=O)CC2SC(N3CCCCC3)=NC2=O)cc1OC (stereo not drawn) | inactive |
| Cc1ccc2[nH]cc(CCNC(=O)C3CCCCC3)c2c1 | inactive |
| CCCNC(=O)c1c(N)n(-c2ccc(S(N)(=O)=O)cc2)c2nc3ccccc3nc12 | inactive |
| O=C1[C@@H](c2ccccc2)[C@@H](c2ccccc2)N1c1cccnc1 | inactive |
| C=CCn1cc(C(=O)NCc2ccc(Cl)cc2)c(=O)c2cc(S(=O)(=O)N(CC)CC)ccc21 | 8.2 µM (active) |
| O=C(Nc1nnc(-c2ccccc2)o1)c1cc(-c2cccs2)nc2ccccc12 | inactive |
| CCc1ccc(NC(=O)CN2C(=O)COc3ccc(S(=O)(=O)N4CCCC4)cc32)cc1 | inactive |
| CN(CC(=O)NCC(c1ccccc1)N1CCCC1)S(=O)(=O)c1ccc(Cl)cc1 (stereo not drawn) | inactive |
| CCOC(=O)C1=C(c2ccc(OC)cc2)C(=O)c2ccccc2C1=O | 2.91 µM (active) |
| COc1ccc(C(C(=O)NCC2CCCO2)N(C(=O)Cn2nnc3ccccc32)c2ccc(NC(C)=O)cc2)cc1OC (stereo not drawn) | inactive |
| O=C(CCc1nc2sc3c(c2c(=O)[nH]1)CCCC3)NCC(=O)Nc1ccccc1Br | inactive |
| COc1ccc(CCN(C)C(=O)C23CC4CC(CC(Cl)(C4)C2)C3)cc1OC | inactive |
| COc1ccc2[nH]c(C)c(CCN(Cc3cccs3)C(=S)Nc3ccccc3OC)c2c1 | 13 µM (active) |

| Structure (SMILES) | Potency |
| --- | --- |
| C[C@H]1CN([C@@H](C)CO)C(=O)Cc2cc(NC(=O)Cc3ccccc3)ccc2O[C@H]1CN(C)S(=O)(=O)c1cccs1 | inactive |
| CN(C)CCn1c2c(c(SCC(=O)NCc3ccccc3)nc1=O)CCC2 | inactive |
| Cc1ccc(S(=O)(=O)NCC2CCC(C(=O)N3CCOCC3)CC2)cc1 (stereo not drawn) | inactive |
| CCS(=O)(=O)N1CCC(N2CCN(c3ccccc3)CC2)CC1 | inactive |
| COc1ccc(NC(=O)C(C)N2c3cccc4cccc(c34)S2(=O)=O)c(OC)c1 (stereo not drawn) | inactive |
| COc1cccc(CC(=O)Nc2nc(-c3ccc(OC)c(OC)c3)cs2)c1 | 25.9 µM (active) |
| CCN(C(=O)CSc1nnnn1-c1ccc(OC)cc1)C1CCS(=O)(=O)C1 (stereo not drawn) | inactive |
| COc1ccccc1C(=O)Nc1ccc(NC(=O)c2ccco2)c(C)c1 | inactive |
| Cn1nccc1CNC(=O)c1ccnn1C | inactive |
| COc1ccc(CNC(=O)C[C@H]2C[C@H](C(=O)N3CCOCC3)[C@@]3(C)c4[nH]c5cc(CCC(=O)N(C)C)ccc5c4CCN3C2=O)cc1OC | inactive |
| Cc1ccc(S(=O)(=O)N2[C@@H](c3ccccc3F)C(C(=O)O)=CC[C@H]2c2ccc(Cl)cc2)cc1 | inactive |
| COc1cccc(NC(=O)CN(C)C(=O)Cc2ccc(Cl)cc2Cl)c1 | inactive |
| CC(C)(C)NS(=O)(=O)NC(=O)C1=C(N2CCCC2)COC1=O | inactive |
| COc1cc([N+](=O)[O-])ccc1NC(=S)N1CCN(c2ccccn2)CC1 | inactive |
| Cc1ccn2c(=O)c(NC(=O)c3cccc4ccccc34)c(C)nc2c1 | 5.17 µM (active) |
| CCCCNC(=O)c1ccccc1NC(=O)C1=C(C)OCCS1 | inactive |
| COc1ccc(OC)c(NC(=O)c2sc3nc(C)cc(C)c3c2N)c1 | inactive |
| COc1ccc(NC(=O)c2sc(N)nc2-c2ccccc2)cc1 | inactive |
| CC[C@]1(C(=O)OC)[C@H]2C(=O)N(C)C(=O)[C@H]2[C@H]2CN(C)C(=NCc3ccccc3)N21 | inactive |
| COc1ccc(-c2c(-c3cc(OC)cc(OC)c3)n(C)c3ccc(-c4ccn[nH]4)cc23)cc1 | 6.51 µM (active) |
| COc1ccc(C(CNC(=O)COc2ccc([N+](=O)[O-])cc2)N2CCCCC2)cc1 (stereo not drawn) | inactive |
| Cc1cc(C)cc(NC(=O)CCN2C(=O)c3ccccc3C2=O)c1 | inactive |
| CC(=O)c1c(C)[nH]c(C(=O)COC(=O)c2cccc(S(=O)(=O)N(C)c3ccccc3)c2)c1C | 18.4 µM (active) |
| Cn1c(=O)c2sccc2n(Cc2ccc(Br)cc2)c1=O | inactive |
| COc1cc(C(=O)NCC(=O)N2CC=C(c3ccccc3)CC2)cc(OC)c1OC | inactive |

| Structure (SMILES) | Potency |
| --- | --- |
| COc1ccc2[nH]c3nc(SCC(=O)NC4CC4)nnc3c2c1 | inactive |
| CCOC(=O)N1CCN(CC(=O)Nc2cc(C)nn2-c2nc3ccccc3s2)CC1 | 10.3 µM (active) |
| COc1ccc(NC(=O)c2cc([N+](=O)[O-])ccc2NC(=O)CNC2CCCCC2C)c(OC)c1 (stereo not drawn) | inactive |
| COc1ccc(C(=O)Nc2ccccc2C(=O)NCc2ccco2)cc1 | inactive |
| CN1CCN(C(c2cc3cc4c(cc3[nH]c2=O)OCCO4)c2nnnn2C2CCCC2)CC1 (stereo not drawn) | inactive |
| Cc1ccc(NC(=O)C2CCC(C(C)(C)C)CC2)cc1S(=O)(=O)N1CCOCC1 (stereo not drawn) | 23.1 µM (active) |
| CCCCn1c(N)c(N(CC)C(=O)c2ccc(N(C)S(=O)(=O)c3ccc(C)cc3)cc2)c(=O)[nH]c1=O | inactive |
| COC(=O)COc1ccc2oc(=O)cc(C)c2c1 | inactive |
| Cc1ccc(NC(=O)c2ccc(S(=O)(=O)NCC3CCCO3)cc2)cc1C (stereo not drawn) | inactive |
| O=C(c1ccc(Cl)nc1)N1CCN(S(=O)(=O)c2ccc3c(c2)OCCO3)CC1 | inactive |
| Cc1ccc(S(=O)(=O)N(C)CC(=O)NCCc2c[nH]c3ccccc23)cc1 | 14.6 µM (active) |
| CCn1c(=O)c2ccccc2n(CC(=O)N2CCCc3ccccc32)c1=O | inactive |
| O=C(COC(=O)c1ccc(O)cc1O)c1ccc2c(c1)OCCO2 | inactive |
| COc1cc(NC(=O)c2cc([N+](=O)[O-])ccc2Br)ccc1NC(=O)c1ccco1 | inactive |
| Cc1ccc(Nc2nnc(SC(C)C(=O)NC3CC3)s2)cc1 (stereo not drawn) | inactive |
| COc1ccc(NC(=O)CSc2nnc(-c3cccs3)n2Cc2ccco2)cc1OC | 20.6 µM (active) |
| CCc1nc(Nc2ccc(NC(C)=O)cc2)c2oc3ccccc3c2n1 | inactive |
| c1ccc(-n2nnnc2-c2cccnc2)cc1 | inactive |
| CN(C(=O)COC(=O)Cc1ccccc1[N+](=O)[O-])C1CCS(=O)(=O)C1 (stereo not drawn) | inactive |
| CCC(=O)c1cc(F)ccc1OCC(=O)Nc1ccc2c(c1)OCCO2 | inactive |
| CCOC(=O)c1c(-c2ccccc2)csc1NC(=S)NC(=O)c1ccccc1 | inactive |
| COc1cccc(CNc2nc(C(F)(F)F)nc3ccccc23)c1 | 13 µM (active) |
| COc1ccccc1Oc1nc(-c2cccnc2)nc2ccccc12 | inactive |
